# Assay results taken from publication PMC7155171, “Probing the Open Global Health Chemical Diversity Library for Multistage-Active Starting Points for Next-Generation Antimalarials” (ACS Infectious Diseases, 2020).
# Assays:
# [1] = test system: P. berghei liver stage (PbLuc); design: species or system HepG2-A16-CD81; P. berghei luciferase sporozoite infection of hepatocytes, liver stage luminescence; settings: inhibitor; for PbLuc primary screen (10uM): inhibition % (n=1): 48 h
# [2] = test system: HepG2-A16-CD81 hepatocytes; design: Uninfected hepatocyte viability, CellTiter-Glo luminescence; settings: cytotoxicity primary screen, inhibitor
SMILES,PbLuc primary screen (10uM): inhibition % (n=1) [1] [%],PbLuc primary screen (2uM): inhibition % (n=1) [1] [%],HepG2 toxicity primary screen (10uM): inhibition % (n=1) [2] [%]
Cn1cc(C(=O)N2CCCC(c3cc(=O)n(C)[nH]3)C2)cn1 (stereo not drawn) [DDD01060486],19.6,27.39,-21.6
Cc1nc(=O)cc(CCNC(=O)CC[C@@H]2CCCN3CCCC[C@H]23)[nH]1 [DDD01256003],44.8,42.6913,0.956
CCc1c(C)[nH]c2cc(C3CCN(Cc4cccnc4)C3)nn2c1=O (stereo not drawn) [DDD01060570],-33.4,31.56,-25.4
CCn1[nH]cc2nc(-c3cc(OC)c(OC)cc3OC)nc1-2 [DDD01254934],26.5,13.04,-2.61
Fc1cccc(C2=NN=CC2=C2NC(CN3CCOCC3)=NO2)c1 [DDD01244908],13.7,24.36,-7.58
CCc1nc(CN(C)C2CCN(CCn3cc(C#N)cn3)C2)no1 (stereo not drawn) [DDD01304196],41.4,-38.96,-6.12
COc1cc(F)ccc1-c1nc2c(C3CC3)[nH]n(C)c-2n1 [DDD01248843],-24.9,-27.89,-1.72
CCC(=O)Nc1[nH]nc2c1c(C)nn2Cc1cccc(OC)c1 [DDD01063148],-31,15.82,-9.24
Cc1[nH]n(C2CCS(=O)(=O)C2)c(=O)c1Cc1cccc(Cl)c1 (stereo not drawn) [DDD01026994],28.5,34.05,-46.865
Cc1[nH]n(C2CCS(=O)(=O)C2)c(=O)c1Cc1ccccc1 (stereo not drawn) [DDD01026976],36.9,-17.38,-44.6
Cn1ccc(C(=O)N2CCCC(c3cc(=O)n(C)[nH]3)C2)n1 (stereo not drawn) [DDD01060541],36.4,2.044,-13.7
Cc1ncc(CN2CCc3[nH]c4cc(C(C)(C)C)nn4c(=O)c3C2)n1C [DDD01058400],-12.3,26.69,8.62
CCn1[nH]cc2nc(-c3cc4c(cc3OC)OCO4)nc1-2 [DDD01244413],-7.2,27.42,-2.99
Cc1nnsc1C(=O)N1CCCCC1c1cc2[nH]c(C)c(C)c(=O)n2n1 (stereo not drawn) [DDD01059036],19.3,-26.26,-5.93
COc1cc2c(cc1-c1nc3c[nH]n(C(C)C4CC4)c-3n1)OCO2 (stereo not drawn) [DDD01244142],34,67.28,4.82
CCc1ccc(NC(=O)Nc2c(O)c3ccccc3oc2=O)cc1 [DDD01037337],-11.4,49.69,5.95
CCc1cc(=O)n2nc(C3CCN(C(=O)c4cccnc4)CC3)cc2[nH]1 [DDD01057176],13.3,-5.593,7.09
COc1cc(OC)c(-c2nc3c(C4CC4)[nH]n(C)c-3n2)cc1OC [DDD01244474],41.8,-47.16,-5.02
CCc1cc(=O)n2nc(C3CCN(C(=O)c4ccccn4)CC3)cc2[nH]1 [DDD01057364],-2.695,26.22,2.29

SMILES,PbLuc primary screen (10uM): inhibition % (n=1) [1] [%],PbLuc primary screen (2uM): inhibition % (n=1) [1] [%],HepG2 toxicity primary screen (10uM): inhibition % (n=1) [2] [%]
O=C(CNC(=O)N1CCc2c([nH]c3ccc(Cl)cc23)C1)N1CCOCC1 [DDD01035668],18.2,-2.915,8.32
Cc1nsc(N2CCCN(CC(=O)N(C)C3CC3)CC2)n1 [DDD01066804],68.5,-11.55,-3.98
Clc1cccc(-c2cccc(N3CCC(NC4CCOCC4)CC3)c2)c1 [DDD01252000],84,-46.68,-4.24
Cc1[nH]n(Cc2ccc(F)cc2)c2nnc(N)c1-2 [DDD01012470],78.2,11.14,1.11
CCc1nn(C)c(N)c1-c1ccc2c(c1)OCO2 [DDD01074639],53.6,37.53,-45.08
COc1cccc(Cn2nc(C)c3c(NC(=O)C(C)OC)[nH]nc32)c1 (stereo not drawn) [DDD01063202],39.7,-10.78,-2.03
CCc1c(C)[nH]c2cc(C3CCN(Cc4cccc(F)c4)C3)nn2c1=O (stereo not drawn) [DDD01060569],77.3,65.74,-6.43
CCc1c(C)nn2c(=O)cc(C3CCN(C(=O)c4cnn(C)c4)C3)[nH]c12 (stereo not drawn) [DDD01056908],9.3875,-18.64,4.85
CCc1c(C)[nH]c2cc(C3CCN(CCc4ccccc4)C3)nn2c1=O (stereo not drawn) [DDD01060567],83.3,20.31,-20.1
Cc1ccccc1CN(C)C(=O)CCC1=NC(=C2N=CN=N2)NO1 [DDD01062116],13.7,27.4706,-42.09
CCc1c(C)nn2c(=O)cc(C3CCN(C(=O)C4CC4)C3)[nH]c12 (stereo not drawn) [DDD01057056],26.6,11.53,1.97
Cc1ccc(CN2CCc3c([nH]c4cc(C5CC5)nn4c3=O)C2)s1 [DDD01058491],44.3,31.81,-3.69
Cc1[nH]n(-c2ccc(F)cc2)c2nnc(N)c1-2 [DDD01065623],46.4,39.0185,13.6
CCc1cc(=O)n2nc(C3CCN(C(=O)c4ccncc4)CC3)cc2[nH]1 [DDD01057177],32.85,-9.67,3.51
Cn1nc(C2CCC2)c(-c2ccc3c(c2)OCO3)c1N [DDD01074643],64.7,14.0603,-42.27
Cc1[nH]n(C2CCCCC2)c2nc(C(C)(C)CN3CCOCC3)nc1-2 [DDD01254749],-16.9,48.54,-3.64
COCCCC(=O)N1CC(=O)Nc2cc(Br)ccc21 [DDD01075689],-20.4,22.41,5.89
CCc1cc(=O)n2nc(C3CCCN3C(=O)c3ccccn3)cc2[nH]1 (stereo not drawn) [DDD01057178],18.85,-15.38,-0.805
CCC(CO)N(Cc1cccnc1)C(=O)c1ccc(C(F)(F)F)[nH]c1=O (stereo not drawn) [DDD01253913],-28.9,20.89,-1.12

SMILES,PbLuc primary screen (10uM): inhibition % (n=1) [1] [%],PbLuc primary screen (2uM): inhibition % (n=1) [1] [%],HepG2 toxicity primary screen (10uM): inhibition % (n=1) [2] [%]
CCCc1nn(C)c(N)c1-c1ccc2c(c1)OCO2 [DDD01074641],27.6,5.918,-51.45
COCC(=O)Nc1[nH]nc2c1c(C)nn2Cc1cccc(OC)c1 [DDD01063147],-14.8,27.76,-11.7
COc1cccc(C2=NN=CC2=C2NC(CN3CCCC3)=NO2)c1 [DDD01247208],34,45.82,-23.2
Cc1cccc(C2N3CCC4(CC3)c3[nH]c5ccccc5c3CCN24)n1 (stereo not drawn) [DDD01058402],-19.7,38.22,8.06
Cc1[nH]n(C2CCS(=O)(=O)C2)c(=O)c1Cc1ccccc1Cl (stereo not drawn) [DDD01026964],34.1,-0.8948,-45.665
CSc1cccc(NC(=O)Nc2c(O)c3ccccc3oc2=O)c1 [DDD01037688],1.86,28.0462,4.45
CN(CCCc1ccccc1)C(=O)CCC1=NC(=C2N=CN=N2)NO1 [DDD01062165],22,-4.851,-44.845
Cc1[nH]c2cc(C3CCN(Cc4cccc(F)c4F)C3)nn2c(=O)c1C (stereo not drawn) [DDD01270135],90.4,18.8,0.333
CCc1c(C)[nH]c2cc(C3CCN(Cc4ccccc4F)C3)nn2c1=O (stereo not drawn) [DDD01270117],85.9,29.7326,1.7
Cc1ncsc1C(=O)N1CCCCC1c1cc2[nH]c(C)c(C)c(=O)n2n1 (stereo not drawn) [DDD01059037],-26.2,11.32,-8.94
Cc1[nH]c2cc(C3CCN(Cc4ccccc4F)C3)nn2c(=O)c1C (stereo not drawn) [DDD01060615],61.7,28.64,5.52
Cn1nc(C2CC2)c(-c2ccc3c(c2)OCO3)c1N [DDD01074640],16.5,58.6,-47.475
CN(Cc1ccc(F)c(F)c1)C(=O)CCC1=NC(=C2N=CN=N2)NO1 [DDD01062114],55.4,6.397,-43.56
COc1ccc(-c2c(C(C)C)nn3c(N)c(C#N)nnc23)cc1 [DDD01035184],53.1,9.631,-12.2
COc1cc2c(cc1-c1nc3c[nH]n(C)c-3n1)OCO2 [DDD01248770],28.7,21.97,-8.9
COCCC(=O)N1CCC(c2cc(=O)n(C)[nH]2)C1 (stereo not drawn) [DDD01060470],0.301,15.3,-23.1
Cc1nc(N2CCCC2)ncc1-c1cc(=O)n2ncnc2[nH]1 [DDD01038581],16.8,10.62,10.6
CCc1c(C)[nH]c2cc(C3CCN(Cc4ccc(F)cc4)C3)nn2c1=O (stereo not drawn) [DDD01060568],66.5,40.31,-18.6
CCc1c(C)nn2c(=O)cc(C3CCN(C(=O)c4ccn(C)n4)C3)[nH]c12 (stereo not drawn) [DDD01056907],3.623,-25.98,7.915
